# PubChem BioAssay AID1446 (The Scripps Research Institute Molecular Screening Center, 2008)
# Hit rate of the full screen: of about 220,000 compounds, about 2,400 (1.1%) were called active. The full list was thinned out, with actives kept by preference. Unmarked numbers belong to inactive results.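 Rule for the calls: active = inhibition above the campaign mean plus 3 SD over all tested compounds (cut at about 24% in these data); inactive = the rest.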
# Assay: viability loss in Ba/F3 EpoR-JAK2V617F cells – cell-based, luminescence, JAK2V617F inhibitor project, primary screen (AID 1446);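 note: cytokine-independent growth of Ba/F3 cells driven by EpoR plus mutant JAK2; 0% = DMSO-treated cells and 100% = JAK inhibitor I control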
# Conditions: ATP luminescence, at 5.6 µM, hits give high values
row,Compound,inhibition
1,CCOP(=O)(OCC)C(NC(=O)c1ccc(OC)cc1)C(Cl)(Cl)Cl (stereo not given),1.2%
2,O=C1NC(=O)N(CCc2ccc(F)cc2)C(=O)/C1=C/C=C/c1ccccc1,1.28%
3,CN(C)CC1Oc2ccccc2OC1(O)c1ccccc1 (stereo not given),91.1% (active)
4,Cc1ccc(CN2CCCC(C(=O)c3ccc4c(c3)OCO4)C2)cc1C (stereo not given),-3.5%
5,Cc1cccc(NC(=O)OC2CN3CCC2CC3)c1 (stereo not given),2.6%
6,CC1=C(C(=O)Nc2ccccc2)S(=O)(=O)CCO1,-1.56%
7,CCCCC(=O)N/N=C/c1c(O)n(CCC2=CCCCC2)c(=O)[nH]c1=O,-0.19%
8,O=C(O)COc1ccccc1/C=C1\C(=O)NC(=O)N(CCC2=CCCCC2)C1=O,-1.88%
9,COc1ccc(-n2c(-c3ccccc3)nc3ccccc3c2=O)cc1,0.29%
10,CSc1nc2ccc(C)cc2c(=O)n1-c1cccnc1,3.49%
11,CCOc1ccc(-c2cc(C)[n+](CCN(CC)CC)c(-c3ccc(OCC)cc3)c2)cc1,98.2% (active)
12,O=c1[nH]c(=O)n(CCc2ccc(F)cc2)c(O)c1/C=N/N1CCCCC1,-0.8%
13,CC1=CC(=Cc2sc3ccccc3[n+]2C)C=C(C)O1,101% (active)
14,CN1CCN(/N=C/c2c[nH]c3ccccc23)CC1,-2.46%
15,COc1cc(OC)cc(C2(C#N)CCN(C)CC2)c1,-0.42%
16,O=c1[nH]c(=O)n(-c2ccc(F)cc2)c(O)c1C=NCCN1CCCCC1,0.16%
17,O=c1[nH]c(=O)n(CCc2ccccc2)c(O)c1/C=N/N1CCOCC1,-2.98%
18,Cn1c(O)c(C(=Nc2ccc(F)cc2)c2ccccc2)c(=O)n(C)c1=O,-3.28%
19,CCOc1cccc(=NC2CCCCC2)c2c(C)[nH]c(C)c12,34% (active)
20,O=c1[nH]c(CN2CC=C(c3ccccc3)CC2)nc2scc(-c3cccs3)c12,-4.83%
21,CNC(=O)O/N=C(\N)Cc1csc2ccc(Cl)cc12,1.27%
22,CC1=C2C(=O)C3C(CC=C4CC(OC5OC(O)C(O)C(O)C5CO)CCC43C)C2CCC12OC1CC(C)CNC1C2C (stereo not given),0.84%
23,CC1(C)Cc2c(C#N)c(N3CCNCC3)nc(-c3ccco3)c2CS1,1.65%
24,CCCCCCCCCCCCn1ccc(=N)cc1,98.4% (active)
25,CCOP(=O)(OCC)C(NC(=O)NC)C(N)=O (stereo not given),3.57%
